# Test results taken from PubChem BioAssay AID1456 (Vanderbilt High Throughput Screening Facility, 2008).
# The whole screen tested about 190,000 compounds, of which about 4,100 (2.2%) were called active. This excerpt belongs to a sample that is enriched for actives. Values without a mark were called inactive.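 The calls were made as follows: active = thallium flux slope and its plate-corrected score both differing from the plate sample mean at a set confidence after two filtering rounds, in either direction; inactive = the rest.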
# Biological target: Solute carrier family 12 member 5 (Homo sapiens) (UniProt Q9H2X9)
# Assay: KCC2 cotransporter modulators, thallium flux, primary screen, cell-based, HEK293 KCC2, FluoZin-2 fluorescence, MLSMR (AID 1456);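 also: slope of fluorescence scaled to starting intensity during 10 to 20 s after thallium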
# Details: KCC2 cells, thallium flux FluoZin-2 fluorescence; at 10 µM
# Chain of Solute carrier family 12 member 5 (Homo sapiens) (Q9H2X9 whole entry, looked up): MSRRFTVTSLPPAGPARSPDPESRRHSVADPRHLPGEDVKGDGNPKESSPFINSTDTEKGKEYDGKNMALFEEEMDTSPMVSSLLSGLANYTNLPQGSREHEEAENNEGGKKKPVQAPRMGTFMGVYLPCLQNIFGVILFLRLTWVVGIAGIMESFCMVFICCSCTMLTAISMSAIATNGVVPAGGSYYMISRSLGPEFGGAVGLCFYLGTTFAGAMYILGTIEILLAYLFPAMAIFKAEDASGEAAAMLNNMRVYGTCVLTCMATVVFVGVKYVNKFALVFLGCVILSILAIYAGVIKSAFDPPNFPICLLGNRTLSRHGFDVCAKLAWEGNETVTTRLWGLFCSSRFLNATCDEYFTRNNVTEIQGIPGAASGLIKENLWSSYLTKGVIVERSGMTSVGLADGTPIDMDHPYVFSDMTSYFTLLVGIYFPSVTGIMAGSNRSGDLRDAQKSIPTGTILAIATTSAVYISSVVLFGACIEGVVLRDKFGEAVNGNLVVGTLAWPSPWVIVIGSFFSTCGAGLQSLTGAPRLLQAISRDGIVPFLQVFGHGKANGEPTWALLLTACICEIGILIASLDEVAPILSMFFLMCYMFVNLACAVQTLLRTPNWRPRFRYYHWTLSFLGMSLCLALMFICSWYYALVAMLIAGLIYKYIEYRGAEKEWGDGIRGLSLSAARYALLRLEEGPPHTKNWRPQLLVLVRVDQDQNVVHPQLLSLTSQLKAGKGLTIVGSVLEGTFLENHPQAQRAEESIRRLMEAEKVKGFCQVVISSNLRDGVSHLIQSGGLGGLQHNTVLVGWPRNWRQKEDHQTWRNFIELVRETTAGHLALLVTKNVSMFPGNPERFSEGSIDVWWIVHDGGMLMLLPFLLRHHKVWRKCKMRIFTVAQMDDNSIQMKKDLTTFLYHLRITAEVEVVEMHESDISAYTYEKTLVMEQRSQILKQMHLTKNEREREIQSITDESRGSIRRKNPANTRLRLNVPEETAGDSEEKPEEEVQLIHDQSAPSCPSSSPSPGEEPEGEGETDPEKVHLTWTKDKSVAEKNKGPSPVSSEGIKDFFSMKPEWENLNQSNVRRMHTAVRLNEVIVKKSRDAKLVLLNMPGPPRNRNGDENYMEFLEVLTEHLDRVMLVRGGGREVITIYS
row,SMILES,B-score of Tl+ flux slope (higher = more flux/activation; lower = inhibition)
1,Cc1ccc(C)c(NC(=S)NNC(=S)Nc2ccc(C(C)C)cc2)c1,4.26 (active)
2,S=c1[nH]nc(COc2ccccc2)n1-c1ccccc1,0.195
3,S=C(NCc1cccnc1)Nc1ccc(Cl)cc1Cl,0.543
4,Cc1oc(-c2ccccc2F)nc1CS(=O)(=O)CC(=O)NCCCN(C)C1CCCCC1,-0.282
5,Cc1ccc(S(=O)(=O)/N=C(/NC(=S)Nc2c(C)n(C)n(-c3ccccc3)c2=O)c2ccccc2)cc1,-0.219
6,CCOC(=O)c1c(NC(=S)NC)sc2c1CCCC2,118 (active)
7,N=c1oc2ccccc2cc1C(=O)N/N=C/c1ccccc1,-3.75 (active)
8,Cn1cnc([N+](=O)[O-])c1Sc1n[nH]c(N)n1,0.197
9,O=C(NCc1ccco1)C1CCCN(S(=O)(=O)c2ccccc2)C1 (stereo not drawn),-0.4
10,O=C(Nc1ccc2nccnc2c1)c1ccco1,0.0364
11,CCC(CC)NC(=O)CSc1nnc(-c2c[nH]c3ccccc23)o1,-3.08 (active)
12,Cc1cc(C(=O)NNC(=S)NC(C)c2ccccc2)cs1 (stereo not drawn),-1.17
13,N#Cc1ccccc1Sc1ccccc1C(=O)OCC(=O)NC1CCCCC1,-0.81
14,Nc1cccc(S(=O)(=O)Nc2ccc(SC(F)F)cc2)c1,-0.199
15,O=C(Nc1ccccc1F)C1C2C=CC3(O2)C1C(=O)N(c1cccnc1)C3C(=O)NC1CCCCC1 (stereo not drawn),-6.39 (active)
16,Oc1ccc2ccccc2c1C=Nc1ccccc1,-0.244
17,Cc1cc(N)n(-c2ccc(S(=O)(=O)N3CCCC3)cc2[N+](=O)[O-])n1,-0.0325
18,O=C(NN=C1CCC(=NNC(=O)c2cccnc2)CC1)c1cccnc1,0.0392
19,CCCCC(CC)CNC(=O)CCCCn1c(=O)[nH]c2ccsc2c1=O (stereo not drawn),-0.707
20,CC(NC(=O)C(C)(C)C)C(c1cccs1)N1CCN(Cc2ccccc2)CC1 (stereo not drawn),0.428
21,O=C(C1=C(O)C(=O)N(CCOCCO)C1c1ccccn1)c1cccs1 (stereo not drawn),0.0733
22,O=C(NC1CC1)c1ccc2c(c1)NC(=O)c1ccccc1S2,-0.0671
23,O=C(Cn1nnc(-c2ccccc2)n1)NCc1ccc2c(c1)OCO2,-1.86
24,Cc1c(NC(=O)c2cccnc2)c(=O)n(-c2ccccc2)n1C,0.0888

row,SMILES,B-score of Tl+ flux slope (higher = more flux/activation; lower = inhibition)
1,CCn1c(SCC(=O)Nc2sc(C)c(C)c2C#N)nnc1C1CC1,0.253
2,O=[N+]([O-])c1ccccc1/C=N/n1c(COc2ccccc2)n[nH]c1=S,24.3 (active)
3,Cn1c(C(=O)NCCCN2CCN(c3cccc(Cl)c3)CC2)cc2c(=O)n(C)c3ccccc3c21,0.0429
4,O=C(Nc1cc(Cl)cc(Cl)c1)C(NCCCO)c1ccccc1 (stereo not drawn),-0.607
5,CS(=O)(=O)c1sc(C(=O)NC(=S)Nc2ccc(OC(F)(F)F)cc2)c2c1C=CCC2,6.79 (active)
6,O=C(CSc1nnc(-c2c[nH]c3ccccc23)o1)c1ccccc1,0.154
7,CCOc1ccc(NS(=O)(=O)c2ccc(C)c(C(N)=O)c2)cc1,-0.277
8,CC(C)(C)c1ccc(C(=O)NCC(=O)OCN2C(=O)c3ccccc3C2=O)cc1,2.84 (active)
9,Cc1cccc(-n2c(SCC(N)=O)nc3c(c2=O)C2(CCCCC2)Cc2ccccc2-3)c1,4.92 (active)
10,COc1ccc(Cn2c(O)c(/C=C3/C=CC=N3)c(=O)[nH]c2=O)cc1,-0.723
11,CCc1nnc(NC(=O)c2cccc(S(=O)(=O)N(C)c3ccc(OC)cc3)c2)s1,-0.265
12,CCN1CCN(C(=O)CCN2C(=O)c3ccccc3C2=O)CC1,0.322
13,COc1ccc2c(CN3CCN(S(=O)(=O)c4cccs4)CC3)cc(=O)oc2c1,-3.36
14,COc1cc(C=O)ccc1Oc1nnnn1-c1ccccc1,-0.736
15,O=[N+]([O-])c1cc([N+](=O)[O-])c2cccnc2c1O,-1.12
16,Cc1cccc(OCc2ccc(C(=O)Nc3ccc(F)cc3)cc2)c1,0.491
17,O=C(OCN1C(=O)c2ccccc2C1=O)/C(=C\c1ccco1)NC(=O)c1ccccc1,0.982
18,Cc1ccc(N=Cc2c(O)n(-c3nccs3)c(=O)c3ccccc23)c(C)c1,-6.91 (active)
19,COc1ccc(N2C(=O)c3ccccc3NC2c2ccc(OC)c(CN3CCOCC3)c2)cc1 (stereo not drawn),-0.152
20,Cc1ccc(S(=O)(=O)N(C)CC(=O)OCC(=O)Nc2ccccc2)cc1,-1.25
21,Cn1nc(C(F)(F)F)c(-c2ccc(F)cc2)c1NC(=O)CSCC(=O)O,0.439
22,O=C1/C(=C/c2ccc3c(c2)OCO3)CCC/C1=C\c1ccc2c(c1)OCO2,0.12
23,O=C(Nc1ccc2ccccc2c1)/C(=C\c1ccc2c(c1)OCO2)NC(=O)c1ccco1,0.0996
24,Cc1ccccc1Nc1nnc(SCC(=O)c2cc3ccccc3o2)s1,-2.32
